# Laboratory results reported in the supplement of paper PMC11001985.
# Compound: C#CCNC(=O)CCSSCCC(=O)NCCc1ccc(C=O)c(C=O)c1
# Assay: lysine labeling ratio R10:1 (500 µM / 50 µM probe), SILAC-ABPP in living cells; higher = lower intrinsic lysine reactivity toward the probe, active = 2 or less
# Conditions: HeLa; probe concentrations 500 vs 50 µM
# Procedure, shortened: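 For each lysine, R is the median over forward and reverse replicates of the filtered median MS1 peptide ratio of high probe to low probe. The probe, an alkyne-tagged, disulfide-linked lysine probe, was given at 500 µM or 50 µM to living SILAC light and heavy HeLa cells in PBS at room temperature, with label swaps. Values are capped at 20.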
# Chain of UniProt P05556 (P05556 whole entry): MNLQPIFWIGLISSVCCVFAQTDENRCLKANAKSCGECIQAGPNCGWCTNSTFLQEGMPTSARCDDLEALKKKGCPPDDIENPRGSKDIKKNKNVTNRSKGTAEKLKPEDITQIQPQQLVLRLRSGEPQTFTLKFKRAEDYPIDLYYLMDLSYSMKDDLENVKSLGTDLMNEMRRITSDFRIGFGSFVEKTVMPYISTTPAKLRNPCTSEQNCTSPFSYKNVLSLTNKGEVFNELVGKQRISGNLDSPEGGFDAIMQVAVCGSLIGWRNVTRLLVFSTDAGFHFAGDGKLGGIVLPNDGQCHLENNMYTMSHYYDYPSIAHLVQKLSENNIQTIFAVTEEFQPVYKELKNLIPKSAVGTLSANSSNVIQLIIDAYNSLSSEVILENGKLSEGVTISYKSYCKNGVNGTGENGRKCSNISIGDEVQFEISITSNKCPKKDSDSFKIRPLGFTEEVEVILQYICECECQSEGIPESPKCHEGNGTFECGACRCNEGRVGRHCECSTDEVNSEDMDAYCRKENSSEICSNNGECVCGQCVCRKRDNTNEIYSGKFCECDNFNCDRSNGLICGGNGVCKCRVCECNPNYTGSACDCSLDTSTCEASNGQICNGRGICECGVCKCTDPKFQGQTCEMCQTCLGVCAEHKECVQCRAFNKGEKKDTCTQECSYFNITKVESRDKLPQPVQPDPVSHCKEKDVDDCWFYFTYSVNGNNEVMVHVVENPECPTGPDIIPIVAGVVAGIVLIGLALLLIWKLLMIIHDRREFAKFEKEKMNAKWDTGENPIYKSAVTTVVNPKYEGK
# Chain of UniProt P11142 (P11142 whole entry, looked up): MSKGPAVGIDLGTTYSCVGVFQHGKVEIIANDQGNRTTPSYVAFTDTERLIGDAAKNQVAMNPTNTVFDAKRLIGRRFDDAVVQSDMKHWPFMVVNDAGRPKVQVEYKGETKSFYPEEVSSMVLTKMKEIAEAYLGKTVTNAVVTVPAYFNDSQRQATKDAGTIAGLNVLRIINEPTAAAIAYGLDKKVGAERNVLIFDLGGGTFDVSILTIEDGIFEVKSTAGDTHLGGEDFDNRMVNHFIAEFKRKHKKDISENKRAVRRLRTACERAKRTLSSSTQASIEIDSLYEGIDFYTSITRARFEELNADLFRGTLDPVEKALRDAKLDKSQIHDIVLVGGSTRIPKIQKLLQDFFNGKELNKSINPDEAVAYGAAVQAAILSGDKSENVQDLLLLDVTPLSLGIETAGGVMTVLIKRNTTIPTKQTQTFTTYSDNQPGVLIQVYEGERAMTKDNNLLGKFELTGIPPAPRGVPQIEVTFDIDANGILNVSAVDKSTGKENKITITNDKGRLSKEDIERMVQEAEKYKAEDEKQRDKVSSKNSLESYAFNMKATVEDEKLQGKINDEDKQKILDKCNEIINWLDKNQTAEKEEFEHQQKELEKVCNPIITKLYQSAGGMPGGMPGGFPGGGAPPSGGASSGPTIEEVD
# Chain of UniProt Q15084 (Q15084 whole entry): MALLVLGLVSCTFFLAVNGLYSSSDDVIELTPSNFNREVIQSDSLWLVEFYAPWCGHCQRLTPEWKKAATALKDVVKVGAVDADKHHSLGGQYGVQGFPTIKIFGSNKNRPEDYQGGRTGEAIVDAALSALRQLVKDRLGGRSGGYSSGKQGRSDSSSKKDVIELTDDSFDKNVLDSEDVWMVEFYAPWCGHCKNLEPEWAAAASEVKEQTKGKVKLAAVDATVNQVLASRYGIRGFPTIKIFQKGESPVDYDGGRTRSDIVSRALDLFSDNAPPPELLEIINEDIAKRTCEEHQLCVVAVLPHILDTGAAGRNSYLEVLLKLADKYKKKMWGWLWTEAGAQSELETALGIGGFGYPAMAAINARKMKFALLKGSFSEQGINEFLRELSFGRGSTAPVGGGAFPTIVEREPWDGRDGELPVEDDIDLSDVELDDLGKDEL
# Chain of UniProt P05186 (P05186 whole entry): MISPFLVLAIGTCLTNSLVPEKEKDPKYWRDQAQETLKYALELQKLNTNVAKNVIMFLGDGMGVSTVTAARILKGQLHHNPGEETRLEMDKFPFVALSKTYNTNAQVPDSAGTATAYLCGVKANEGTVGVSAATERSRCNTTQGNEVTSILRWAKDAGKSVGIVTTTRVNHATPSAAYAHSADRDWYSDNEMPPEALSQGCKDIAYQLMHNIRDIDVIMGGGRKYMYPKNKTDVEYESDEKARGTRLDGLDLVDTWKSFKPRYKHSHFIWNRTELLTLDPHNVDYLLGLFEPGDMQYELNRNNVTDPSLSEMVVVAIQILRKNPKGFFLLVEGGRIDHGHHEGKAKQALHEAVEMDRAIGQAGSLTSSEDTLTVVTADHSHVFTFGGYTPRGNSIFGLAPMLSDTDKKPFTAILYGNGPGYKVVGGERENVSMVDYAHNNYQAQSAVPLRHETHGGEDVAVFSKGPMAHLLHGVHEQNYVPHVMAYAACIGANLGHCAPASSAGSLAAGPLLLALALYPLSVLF
# Chain of UniProt P13797 (P13797 whole entry): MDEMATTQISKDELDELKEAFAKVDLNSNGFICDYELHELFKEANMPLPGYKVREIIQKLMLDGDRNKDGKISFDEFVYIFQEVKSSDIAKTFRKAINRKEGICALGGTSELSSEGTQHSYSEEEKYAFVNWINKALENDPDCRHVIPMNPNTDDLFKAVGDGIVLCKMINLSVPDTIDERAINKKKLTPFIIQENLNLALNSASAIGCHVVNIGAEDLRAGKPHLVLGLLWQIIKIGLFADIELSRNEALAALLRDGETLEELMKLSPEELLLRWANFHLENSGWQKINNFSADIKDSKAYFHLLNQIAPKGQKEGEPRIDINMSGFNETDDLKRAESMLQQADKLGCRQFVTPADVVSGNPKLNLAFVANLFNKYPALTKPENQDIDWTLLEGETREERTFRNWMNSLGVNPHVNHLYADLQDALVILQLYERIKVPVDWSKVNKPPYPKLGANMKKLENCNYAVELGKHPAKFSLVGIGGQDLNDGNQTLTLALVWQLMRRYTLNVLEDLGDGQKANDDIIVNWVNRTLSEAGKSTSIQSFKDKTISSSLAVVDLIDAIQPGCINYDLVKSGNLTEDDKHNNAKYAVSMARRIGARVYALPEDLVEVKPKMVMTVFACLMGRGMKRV
# Chain of UniProt Q9Y6N7 (Q9Y6N7 whole entry): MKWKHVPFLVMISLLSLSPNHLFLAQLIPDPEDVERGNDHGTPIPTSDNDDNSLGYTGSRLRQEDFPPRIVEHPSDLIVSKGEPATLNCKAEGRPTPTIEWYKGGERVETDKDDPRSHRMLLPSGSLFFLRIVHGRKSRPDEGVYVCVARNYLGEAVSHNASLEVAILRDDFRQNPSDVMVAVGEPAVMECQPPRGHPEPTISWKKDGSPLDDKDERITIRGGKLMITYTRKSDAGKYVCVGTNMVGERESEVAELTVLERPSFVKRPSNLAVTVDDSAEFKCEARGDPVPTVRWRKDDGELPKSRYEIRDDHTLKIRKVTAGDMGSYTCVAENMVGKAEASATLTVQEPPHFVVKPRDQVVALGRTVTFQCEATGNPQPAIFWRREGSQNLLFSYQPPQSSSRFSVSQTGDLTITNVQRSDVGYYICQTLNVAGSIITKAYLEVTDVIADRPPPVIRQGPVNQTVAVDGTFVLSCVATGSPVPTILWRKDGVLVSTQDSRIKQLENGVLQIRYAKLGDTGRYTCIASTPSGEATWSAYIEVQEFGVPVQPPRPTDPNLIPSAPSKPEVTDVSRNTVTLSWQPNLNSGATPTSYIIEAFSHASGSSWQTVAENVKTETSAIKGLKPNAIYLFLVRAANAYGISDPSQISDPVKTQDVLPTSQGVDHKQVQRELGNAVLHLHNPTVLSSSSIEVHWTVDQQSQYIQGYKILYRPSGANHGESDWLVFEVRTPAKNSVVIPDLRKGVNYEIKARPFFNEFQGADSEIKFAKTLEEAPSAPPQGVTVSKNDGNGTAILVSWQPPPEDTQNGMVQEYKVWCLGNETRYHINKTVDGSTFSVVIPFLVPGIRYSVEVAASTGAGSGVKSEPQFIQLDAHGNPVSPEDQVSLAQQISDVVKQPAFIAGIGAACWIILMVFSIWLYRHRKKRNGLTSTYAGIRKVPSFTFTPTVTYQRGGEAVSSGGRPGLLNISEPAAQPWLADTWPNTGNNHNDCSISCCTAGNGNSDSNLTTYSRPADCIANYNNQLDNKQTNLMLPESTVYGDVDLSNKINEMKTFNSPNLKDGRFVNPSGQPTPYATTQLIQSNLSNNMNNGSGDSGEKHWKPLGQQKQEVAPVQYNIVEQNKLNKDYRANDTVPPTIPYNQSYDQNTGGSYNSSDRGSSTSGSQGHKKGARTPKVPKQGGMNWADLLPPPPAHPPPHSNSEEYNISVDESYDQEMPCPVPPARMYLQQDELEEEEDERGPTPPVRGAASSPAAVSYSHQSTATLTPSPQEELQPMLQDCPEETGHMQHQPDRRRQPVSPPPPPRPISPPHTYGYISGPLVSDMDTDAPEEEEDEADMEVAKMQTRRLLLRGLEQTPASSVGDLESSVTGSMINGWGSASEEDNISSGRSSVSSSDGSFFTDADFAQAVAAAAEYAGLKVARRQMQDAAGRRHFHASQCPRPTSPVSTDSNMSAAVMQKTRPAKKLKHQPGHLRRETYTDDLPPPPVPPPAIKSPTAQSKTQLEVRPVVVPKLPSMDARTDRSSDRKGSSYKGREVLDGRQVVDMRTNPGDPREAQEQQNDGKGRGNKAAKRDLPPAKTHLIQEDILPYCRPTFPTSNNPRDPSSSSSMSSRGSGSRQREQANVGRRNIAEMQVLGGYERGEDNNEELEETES
# Chain of UniProt P07355 (P07355 whole entry): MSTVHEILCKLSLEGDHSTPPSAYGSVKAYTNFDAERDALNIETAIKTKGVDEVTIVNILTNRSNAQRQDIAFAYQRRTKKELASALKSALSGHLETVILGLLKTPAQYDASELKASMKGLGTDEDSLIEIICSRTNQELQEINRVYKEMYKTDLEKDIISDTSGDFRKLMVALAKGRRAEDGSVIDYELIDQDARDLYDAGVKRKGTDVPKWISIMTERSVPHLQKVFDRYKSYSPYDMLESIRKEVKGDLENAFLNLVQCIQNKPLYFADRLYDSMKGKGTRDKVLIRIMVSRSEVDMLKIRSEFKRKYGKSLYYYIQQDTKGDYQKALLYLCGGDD
row,Target,lysine labeling ratio R10:1
1,PDIA6 (lysine site: K245) (UniProt Q15084),1.95 (active)
2,CD109 (lysine site: K573) (UniProt Q6YHK3),2.8 (inactive)
3,DDR1 (lysine site: K112) (UniProt Q08345),2.03 (inactive)
4,PVR (lysine site: K144) (UniProt P15151),4.25 (inactive)
5,PLS3 (lysine site: K52) (UniProt P13797),2.05 (inactive)
6,CCT8 (lysine site: K318) (UniProt P50990),2.44 (inactive)
7,UniProt Q16363 (lysine site: K1068),2.52 (inactive)
8,EDIL3 (lysine site: K235) (UniProt O43854),7.28 (inactive)
9,ROBO1 (lysine site: K137) (UniProt Q9Y6N7),5.8 (inactive)
10,SPTAN1 (lysine site: K250) (UniProt Q13813),1.09 (active)
11,UniProt P05186 (lysine site: K241),3.23 (inactive)
12,ITGA6 (lysine site: K680) (UniProt P23229),2.82 (inactive)
13,UniProt P62195 (lysine site: K55),2.19 (inactive)
14,ANXA2 (lysine site: K204) (UniProt P07355),7.37 (inactive)
15,PLOD2 (lysine site: K358) (UniProt O00469),2.23 (inactive)
16,EPRS (lysine site: K666) (UniProt P07814),0.985 (active)
17,FLNB (lysine site: K1780) (UniProt O75369),2.69 (inactive)
18,VASN (lysine site: K333) (UniProt Q6EMK4),1.84 (active)
19,MSN (lysine site: K79) (UniProt P26038),2.55 (inactive)
20,LMAN1 (lysine site: K407) (UniProt P49257),3.11 (inactive)

row,Target,lysine labeling ratio R10:1
1,CAPZA1 (lysine site: K19) (UniProt P52907),2.43 (inactive)
2,SERPINH1 (lysine site: K39) (UniProt P50454),5.74 (inactive)
3,UniProt Q99466 (lysine site: K1372),9.22 (inactive)
4,UniProt Q5XKE5 (lysine site: K350),4.43 (inactive)
5,UniProt Q9NYQ6 (lysine site: K324),0.873 (active)
6,CCT3 (lysine site: K249) (UniProt P49368),1.76 (active)
7,PTGFRN (lysine site: K435) (UniProt Q9P2B2),5.47 (inactive)
8,LAMA5 (lysine site: K1227) (UniProt O15230),2.71 (inactive)
9,ILF3 (lysine site: K553) (UniProt Q12906),4.76 (inactive)
10,ITGB1 (lysine site: K73) (UniProt P05556),2.27 (inactive)
11,CLU (lysine site: K322) (UniProt P10909),1.38 (active)
12,HSPA8 (lysine site: K159) (UniProt P11142),5.07 (inactive)
13,GPI (lysine site: K34) (UniProt P06744),2.53 (inactive)
14,DSG2 (lysine site: K406) (UniProt Q14126),3.75 (inactive)
15,UniProt P62249 (lysine site: K73),3.59 (inactive)
16,UniProt Q15149 (lysine site: K2309),2.6 (inactive)
17,ENG (lysine site: K556) (UniProt P17813),2.03 (inactive)
18,FN1 (lysine site: K2030) (UniProt P02751),0.807 (active)
19,MET (lysine site: K599) (UniProt P08581),1.67 (active)
20,ITGB1 (lysine site: K105) (UniProt P05556),6.92 (inactive)
